# Shown are actives, neighbours in structure and some others; about 10% of the full set was active somewhere.
# HP1b binding inh: blocks HP1-beta chromodomain binding to methylated histone tails | P83916 | AlphaScreen HP1-beta / biotin-H3K9me3 peptide binding | Potency, µM (series often up to 114 µM), without a hit: top-dose activity change, negative = inhibition, usual class: inhibitors | 0.56% of 390,000 active; further: nearly all actives have a fitted effect of over 70% in size
#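 HP1-beta protein (50 nM final) preincubated 30 min at room temperature with biotinylated H3(1-18)K9me3 peptide (50 nM) in PBS pH 7.4, 0.01% Tween-20, then compound added for 30 min. AlphaScreen streptavidin donor/nickel chelate acceptor beads (10 ug/mL final), 30 min dark, luminescence read.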
# BAZ2B inh: inhibitors of human BAZ2B bromodomain | 4.4% of 360,000 active | Q9UIF8 | AlphaScreen BAZ2B-H3K14Ac peptide displacement | Potency, µM (top dose mostly 114 µM), for inactives: top-dose activity change, negative = inhibition, most hits filed as inhibitors; further: on the % scale 0 is the no-effect control and ±100 the full control effect; nearly all actives have a fitted effect of over 60% in size
#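 BAZ2B 50 nM plus b-H3(5-23)K14Ac 50 nM, PBS pH 7.4/0.01% Tween-20, 30 min RT; compound added (max 110 uM), 30 min RT; streptavidin donor/Ni-chelate acceptor beads 10 ug/mL final, 20 min dark; AlphaScreen read.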
# G9a inh: G9a (human) methyltransferase inhibition | 8.8% of 350,000 active | Q96KQ7 | Potency, µM (series often up to 102 µM), without a hit: at the top dose activity, negative = inhibition, most hits filed as inhibitors | G9a H3K9 monomethylation, AlphaScreen, 2 h; further: on the % scale 0 is the no-effect control and ±100 the full control effect; nearly all actives have a fitted effect of over 75% in size
#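 AlphaScreen detection with an anti-monomethyl H3K9 antibody quantified product after a 2 h room-temperature reaction containing 500 nM biotinylated H3K9 peptide, 20 µM SAM and 20 nM enzyme, which had been preincubated 15 min with compound.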
# JMJD2A Tudor: JMJD2A Tudor domain (human) inhibition; O75164; AID 504339; 4.4% of 390,000 active; Potency, µM (series often up to 114 µM), without a hit: at the highest dose activity change, negative = inhibition, most hits filed as inhibitors; AlphaScreen JMJD2A-Tudor / H3K4me3 peptide binding; further: on the % scale 0 is the no-effect control and ±100 the full control effect; nearly all actives have a fitted effect of over 50% in size
# GLS inh: inhibitors of human glutaminase (GLS) | GLS enzymatic activity, qHTS titration | Potency, µM (doses to about 45.5 µM), for the others: at the highest dose activity change, negative = inhibition, usual class: inhibitors | O94925 | 0.21% of 410,000 active; further: on the % scale 0 is the no-effect control and ±100 the full control effect
#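 hKGA in 45 mM KH2PO4 pH 8.2, 0.02% Tween-20 with pin-transferred compounds; 1 mM L-glutamine (stock) plus glutamate oxidase/HRP/Amplex Red coupling added. Fluorescence read initially and after 30 min at RT.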
# Starred values were filed as active, the others as inactive; u = inconclusive; x = no result given; [ ] = remark or other dose. The call rests on the fitted dose curve; in most records, active means well fitted curve in the direction sought with a large enough effect; inconclusive means small, poorly fitted or top-dose-only effect, or another doubt; inactive means no such curve, though single readings can be large; an effect the other way counts as inactive or inconclusive. Potency means the concentration at half of the fitted maximal effect.
SMILES,HP1b binding inh,BAZ2B inh,G9a inh,JMJD2A Tudor,GLS inh
CCCCNC(=O)Cn1c(=O)n(C)c2ccccc21,47.2%,-2.4%,14.8%,-4.8%,-6.0%
CN1C(C(=O)Nc2ccc(F)cc2F)=CC(c2ccc3c(c2)OCO3)=NS1(=O)=O,38.6%,1.7%,-35.5%[59 µM],-17.2%,5.8%
CCOc1ccc(CN(C)CC(=O)Nc2ccc3c(c2)CCC3)cc1OC,8.3%,-17.2%,-0.3%,-16.9%[57.1 µM],-10.8%
c1coc(-c2nc3n(n2)C2(CCCCC2)[C@@H]2CCCC[C@@H]2N3)c1,30.5%,u,-15.6%[59 µM],-19.9%,-1.8%
Nc1nc(-c2ccco2)nn1S(=O)(=O)c1ccccc1,25.4%,-17.9%,-8.7%,7.9%,-11.5%
Cc1cc(=O)[nH]c(N2CCN(Cc3ccccc3)CC2)n1,18.2%,1.9%,0.8%[12.7 µM],-13.9%,-3.2%
Cc1ccc(S(=O)(=O)N2CCC(C(=O)NCCCn3ccnc3)CC2)cc1,24.6%,-1.4%,u,-2.7%,2.1%
O=C(CCn1c(=O)oc2ccccc21)NCc1ccc2c(c1)OCO2,30.4%,4.6%,3.1%,8.3%,-3.3%
CC(C)Nc1nc(NCCN2CCCC2)c2sc(-c3ccccc3)cc2n1,x,x,x,x,3.6%
CCOc1ccc(N(CC(=O)NC2CCCCC2)C(=O)Cn2nnc(-c3ccc(C)o3)n2)cc1,2.8%,-24.7%,44.7µM*,-8.1%,-0.7%
O=C(COC(=O)c1ccc(S(=O)(=O)Nc2ccccc2)cc1)NC1CCCC1,38.6%,-22.1%,-4.4%,-4.5%,0.0%
O=C(N/N=C/c1ccncc1)c1cc([N+](=O)[O-])cc([N+](=O)[O-])c1O,23.9%,u,u,79.4µM*,u
NC1(C(=O)O)CCc2cc(C(=O)O)ccc21 (configuration not stated),x,x,4.47µM*,x,x
CCn1c(-c2cc(-c3cc(OC)ccc3OC)nc3ccccc23)n[nH]c1=S,28.0%,u,3.55µM*,20µM*,-10.4%
C=CCNCCCOc1ccc(C)cc1Br,30.7%,13.2%,0.0%[59 µM],7.3%,-0.5%
O=C(O)c1cn[nH]c1-c1cccc([N+](=O)[O-])c1,1.9%,-22.4%,35.5µM*,-29.2%,12.5%
CCCn1c(CN2CCN(C(=O)c3ccco3)CC2)nc2cc(S(=O)(=O)N(C)C)ccc21,u,20.4%,39.8µM*,-8.2%,3.5%
CC(=O)c1cccc(NC(=O)CN2C(=O)c3ccccc3C2=O)c1,23.2%,u,3.4%,-21.9%,-4.2%
C#CCOCCOCCOCCNc1nc(N2CCN(C(=O)CCCCCCCCCCNC(=O)[C@H](CCCCN)n3cc(CCCC(=O)O)nn3)CC2)nc(N2CCN(C(=O)CCCCCCCCCCNC(=O)[C@H](CCCN=C(N)N)n3cc(C[C@@H](C)CC)nn3)CC2)n1,-22.9%,50.1µM*,7.8%[2.33 µM],56.2µM*,-17.7%
O=S(=O)(O)c1cc(Cl)cc(N=Nc2ccc(O)cc2O)c1O,u,x,x,20µM*,7.2%
CCCn1c(N2CCN(C(=O)N3CCCCC3)CC2)nc2ccccc21,15.5%,u,50.1µM*,-12.2%,0.9%
CCCCCCC(=O)Cc1cc(OC)c(OC)cc1C=C(C(=O)OCC)C(=O)OCC,x,2.9%,39.8µM*,x,x
Oc1ccc2ccccc2c1C1Nc2cccc3cccc(c23)N1,u,39.8µM*,5.01µM*,44.7µM*,25.4%
Cc1nn(CC(=O)Nc2ccc(N3CCOCC3)cc2)c(C)c1Cl,0.7%,-37.4%,-25.6%,-24.1%,35.6%
O=[N+]([O-])c1ccc(O)c(C=NN2CCCCC2)c1,x,x,x,x,20.7%
SMILES,HP1b binding inh,BAZ2B inh,G9a inh,JMJD2A Tudor,GLS inh
CCOC(=O)C1CCN(S(=O)(=O)c2c(C(=O)N3CCCCC3)c(C)n(C)c2C)CC1,43.2%,-16.4%,-10.4%[59 µM],-12.2%,-2.1%
COc1ccc(C2C(C(=O)c3ccco3)=C(O)C(=O)N2CC2CCCO2)cc1OC (configuration not stated),-27.9%,-35.9%,50.1µM*,-31.0%,3.5%
CCc1nnc(NC(=O)C2CC(=O)N(CCc3ccc(F)cc3)C2)s1 (configuration not stated),-7.1%,-17.7%,u,-9.8%,-11.3%
Cc1cc(C)c(NC(=O)Nc2csc3c2CCCC3)c(C)c1,7.9%,2.2%,-29.8%[59 µM],-14.2%,-4.2%
COc1ccc(CN2CCN(c3ccccn3)CC2)c(OC)c1,u,79.4µM*,u,1.58µM*,x
COC(=O)c1ccnc(/C=N/O)c1,-2.9%,50.1µM*,u,35.5µM*,14.7%
Cn1c(=O)n(C)c2cc([N+](=O)[O-])c(N3CCN(S(C)(=O)=O)CC3)cc21,28.1%,50.1µM*,1.1%[59 µM],-8.3%,2.0%
CCOC(=O)c1[nH]nc(-c2cc(CC)c(O)cc2O)c1-c1cscn1,25.9%,u,x,89.1µM*,7.5%
COC(C(=O)Nc1ccc(NC(=O)C(OC)c2ccccc2)cc1)c1ccccc1 (configuration not stated),53.5%,-10.1%,50.1µM*,2.8%,-13.7%
Cc1ccc(S(=O)(=O)NC(=O)NC2CCCCC2)cc1,x,x,4.6%[12.7 µM],x,8.1%
CCn1c(CN2CCC(C)CC2)nc2cc(NC(=O)c3cccc([N+](=O)[O-])c3)ccc21,44.1%,-8.3%,3.4%[59 µM],56.2µM*,-2.5%
Cc1cc(C)c2c(=O)n(CC(=O)Nc3ccc(Br)c(C)c3)sc2n1,u,u,0.316µM*,2.51µM*,-17.9%
CC(C)(C)c1ccc(C2C(C(=O)c3ccco3)=C(O)C(=O)N2CC2CCCO2)cc1 (configuration not stated),14.4%,-9.5%,-10.6%[59 µM],-18.2%,-4.8%
O=C(NC(=S)N1CCN(c2ccccc2)CC1)c1ccccc1,x,-26.2%,1.4%,x,x
COCCCNC(=O)C[C@H]1C[C@H](C(=O)N2CCCCC2)[C@@]2(CCc3ccccc3)c3[nH]c4cc(-c5ccco5)ccc4c3CCN2C1=O,u,x,x,44.7µM*,-0.8%
Cc1noc(C)c1COc1ccccc1C(=O)NNC(=O)c1ccccc1F,19.3%,-5.0%,4.1%[12.7 µM],-9.0%,13.3%
CN(/N=C/c1cc(Cl)cc(Cl)c1O)c1c(Cl)cccc1[N+](=O)[O-],u,10µM*,x,39.8µM*,-3.6%
O=C(NC1CCCCC1)N1CCC(n2cnc3ccccc32)CC1,19.5%,u,56.2µM*,56.2µM*,9.0%
CCCN(CCO)Cc1ccc(Br)cc1,u,u,8.91µM*,20µM*,57.1%
O=C(CCCCCNC(=S)Nc1ccccc1)C[N+](=O)[O-],6.8%,-32.2%,44.7µM*,-18.6%,2.5%
CSc1ccc2c(c1)N(CC[C@H]1CCCCN1C)c1ccccc1S2,x,x,11.2µM*,x,x
OC(CN1CCCCC1)Cn1c2ccccc2c2ccccc21 (configuration not stated),43.5%,15.1%,31.3%,5.7%,2.9%
CC1=NNC(=O)C1CC(=O)N/N=C/C(Br)=C/c1ccccc1 (configuration not stated),40.7%,-6.1%,-2.0%,-5.8%,17.8%

# Screens as filed in PubChem.
